We go through 40 molecules from the supplement of paper PMC8975748.

Where a name gives a salt, the structure may show the parent alone.

In the assay the test system is Saccharomyces cerevisiae BY4741 SeMeCo community. In words: z-score of subpopulation abundance vs DMSO median, subpopulation auxotrophic for M; higher = larger share of this subpopulation than in DMSO controls. To be noted: 10 µM; 24 h; SM minimal medium; subpopulation (auxotrophy): M. A digest of the protocol: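 Four plasmids, each restoring a single auxotrophy and encoding a distinct fluorescent protein, were carried by a Saccharomyces cerevisiae BY4741 community. After overnight growth to OD600 1.0 and dilution to 0.3, 70 µl per well was grown for 24 h in minimal SM medium on 384-well plates acoustically predosed with library drugs at 10 µM final. Following paraformaldehyde fixation, automated confocal microscopy was used, with single-auxotroph fluorescent strains defining thresholds and autofluorescence correction. Subpopulation abundance was then scored as a z-score against the vehicle-well median.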
As to `CN(C)[C@@H](CCOc1cccc2ccccc12)c1ccccc1` [Dapoxetine HCl], the “z-score of subpopulation abundance” value is -0.23. The figure for `CC1(C)S[C@@H]2[C@H](NC(=O)Cc3ccccc3)C(=O)N2[C@H]1C(=O)O.CCN(CC)CCOC(=O)c1ccc(N)cc1` [Penicillin G Procaine] is 0.35; for `CC(=O)Oc1ccccc1C(=O)O` [Aspirin] it is 1.14. In the case of `Nc1ccc(S(=O)(=O)Nc2ccnn2-c2ccccc2)cc1` [Sulfaphenazole] it was 0.25; in that of `C[C@@H]1CC(=O)NN=C1c1ccc(NN=C(C#N)C#N)cc1` [Levosimendan], -0.05; in that of `CCN1CCC[C@H]1CNC(=O)c1cc(S(N)(=O)=O)ccc1OC` [Levosulpiride], -0.33.

In the case of `CN1CCN(CCCN2c3ccccc3Sc3ccc(C(F)(F)F)cc32)CC1` [Trifluoperazine 2HCl], the “z-score of subpopulation abundance” value was -0.02. Regarding `COc1ccc2c(c1)c(CC(=O)OCC(=O)O)c(C)n2C(=O)c1ccc(Cl)cc1` [Acemetacin], the “z-score of subpopulation abundance” value is 0.01. With `CC[C@H]1OC(=O)[C@H](C)[C@@H](O[C@H]2C[C@@](C)(OC)[C@@H](O)[C@H](C)O2)[C@H](C)[C@@H](O[C@@H]2O[C@H](C)C[C@H](N(C)C)[C@H]2O)[C@](C)(O)C[C@@H](C)CN(C)[C@H](C)[C@@H](O)[C@]1(C)O` [Azithromycin], the “z-score of subpopulation abundance” value is -0.81. In the case of `Clc1ccccc1C(c1ccccc1)(c1ccccc1)n1ccnc1` [Clotrimazole] it was 4.9; in that of `CO/N=C(\C(=O)N[C@@H]1C(=O)N2C(C(=O)O)=C(CSc3nc(=O)c(O)nn3C)CS[C@H]12)c1csc(N)n1` [Ceftriaxone Sodium Trihydrate], -1.17. In the case of `C[C@H](NCc1ccc(OCc2cccc(F)c2)cc1)C(N)=O` [Safinamide] it was 0.59; in that of `CCOC(=O)C1=C(C)NC(C)=C(C(=O)OC)C1c1cccc(Cl)c1Cl` (stereo not given) [Felodipine], 3.86; in that of `C[C@@H](O)[C@H]1C(=O)N2C(C(=O)O)=C([C@H]3CCCO3)S[C@H]12` [Faropenem Sodium], 0.61. `O=C1CCc2cc(OCCCCc3nnnn3C3CCCCC3)ccc2N1` [Cilostazol]: the “z-score of subpopulation abundance” value is -0.68. Turning to `COc1cc(NS(=O)(=O)c2ccc(N)cc2)ncn1` [Sulfamonomethoxine], the “z-score of subpopulation abundance” value is -0.64. In the case of `Nc1nc2ccc(OC(F)(F)F)cc2s1` [Riluzole] it was -0.49. The figure for `NC(=O)N1c2ccccc2CC(=O)c2ccccc21` [Oxcarbazepine] is -0.31.

With `CCCCC(F)(F)[C@@]1(O)CC[C@H]2[C@@H](CC(=O)[C@@H]2CCCCCCC(=O)O)O1` [Lubiprostone], the “z-score of subpopulation abundance” value was -0.11. The figure for `CCCCCc1ccc(C)cc1O` [Amylmetacresol] is -0.65; for `CCN(CC)CCOC(=O)c1ccc(N)cc1` [Procaine HCl] it is -0.44; for `O=C(O)CCC(=O)Nc1ccc(S(=O)(=O)Nc2nccs2)cc1` [Succinylsulfathiazole] it is -0.13. In the case of `N[C@@H]1CONC1=O` [D-Cycloserine], the “z-score of subpopulation abundance” value was -0.07. Take `CCOC(=O)C1=C[C@]2(CC)CCCN3CCc4c(n1c1ccccc41)[C@@H]32` [Vinpocetine]: the “z-score of subpopulation abundance” value came out at 2.07. With `COc1ccc2cc(C(=O)O)ccc2c1` [6-Methoxy-2-naphthoic acid], the “z-score of subpopulation abundance” value was -2.65.

Take `CCC(=O)c1c(O)cc(O)cc1O` [Flopropione]: the “z-score of subpopulation abundance” value came out at 0.69. In the case of `Oc1c(Cl)cc(Cl)c(Cl)c1Cc1c(O)c(Cl)cc(Cl)c1Cl` [Hexachlorophene] it was 0.14; in that of `CCCCCCCCc1ccc(CCC(N)(CO)CO)cc1` [Fingolimod], -1.67; in that of `CC1(C)S[C@@H]2[C@H](NC(=O)[C@H](N)c3ccc(O)cc3)C(=O)N2[C@H]1C(=O)O` [Amoxicillin], 0.35. In the case of `CCCc1nc(C)c2c(=O)nc(-c3cc(S(=O)(=O)N4CCN(CC)CC4)ccc3OCC)[nH]n12` [Vardenafil HCl Trihydrate] it was 0.64; in that of `CC[C@@]1(O)C(=O)OCc2c1cc1n(c2=O)Cc2cc3c(CN(C)C)c(O)ccc3nc2-1` [Topotecan HCl], 1.3; in that of `CCC(C)(C)C(=O)O[C@H]1C[C@@H](C)C=C2C=C[C@H](C)[C@H](CC[C@@H]3C[C@@H](O)CC(=O)O3)[C@H]21` [Simvastatin], -0.68. As to `COCCCN1CCC(NC(=O)c2cc(Cl)c(N)c3c2OCC3)CC1` [Prucalopride], the “z-score of subpopulation abundance” value came out at 0.21. In the case of `CO/N=C(\C(=O)N[C@@H]1C(=O)N2C(C(=O)O)=C(CSc3nc(C)c(CC(=O)O)s3)CS[C@H]12)c1csc(N)n1` [Cefodizime Sodium] it was -0.97; in that of `CNCC[C@H](Oc1cccc2ccccc12)c1cccs1` [Duloxetine], 0.27. With `C1N2CN3CN1CN(C2)C3` [Methenamine], the “z-score of subpopulation abundance” value amounted to 0.26. The figure for `O=C(Nc1cccc(C2=NCCN2)c1)Nc1cccc(C2=NCCN2)c1` [Imidocarb dipropionate] is -1.19. The figure for `C[C@H]1c2cccc(O)c2C(O)=C2C(=O)[C@]3(O)C(O)=C(C(N)=O)C(=O)[C@@H](N(C)C)[C@@H]3[C@@H](O)[C@@H]21` [Doxycycline] is 0.04; for `CCc1c2c(nc3ccc(OC(=O)N4CCC(N5CCCCC5)CC4)cc13)-c1cc3c(c(=O)n1C2)COC(=O)[C@]3(O)CC` [Irinotecan HCl Trihydrate] it is 1.27; for `C/C=C\c1ccc(O)c(OC)c1` [Isoeugenol] it is 0.59.
